# According to the supplement of paper PMC6555819:
# System: VDR:RXRa (NR concentration 270 nM, RXRa partner concentration 90 nM)
# Assay: PBM binding z-score (relative to random genomic background probes); higher = stronger binding; sequences stand for … in GC…GCGATTGACAGCGTAGAATGAAGG
# Protocol: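 Protein-binding microarray (Agilent 4x180K custom design, double-stranded 60-nt probes: 5' GC cap, 34-nt variable region, 24-nt constant primer region; full probe sequence given). Purified or IVT nuclear receptor:RXRα heterodimers (3:1 NR:RXRα, mostly 270:90 nM) or homodimers were incubated for 1 h in PBS with 2% milk and no ligand, then detected with Alexa488 antibodies. Fluorescence from o1-orientation probes (~5 replicates averaged) was converted to z-scores against 500 random hg19 background probes. Variable regions are seed direct-repeat (DR0–DR5) sites, all their single-nucleotide variants and half-site ablations.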
row,Sequence,PBM binding z-score
1,CCTTACCGGTCAAGGTTATAGCACGGGTGGTACG,0.829
2,CCGAGTAGGTTACGAGGGGGCATTCGGTGCGAAT,5.48
3,CCGTGTAGGTTACGAGGGGGCATTCAGTGCGAAT,5.7
4,ACTCGGAGGACAGAGGTCAGAGCTACGCCAGTGA,2.99
5,AGTGAAAGTTCAGGACGAGGTAACGTAAAGCACG,2.81
6,TTTCCAAGGTGAAAGGTCGTTGATGCACGCCTTG,3.38
7,ACTAGTTGGTAAGCTGAGGTCACACACAATTCGG,3.71
8,TATACAGGATCAAAGGCCAGAGTACGAATGTCGA,0.61
9,ATATGTAGGTTACATCCGAGTCATTCAGGCTATG,0.386
10,CGATCTAGGTCACCAGGACAGTGAAGAGGTTGGA,1.76
11,CCGAGTGGGTTACGAGGGGGCATTCAGTGCGAAT,5.13
12,ATATGTAGGTTAGCGTCATTCAGAAAGTAGGGAA,0.0435
13,CGAACTAGGTGACCAGGACAGTGAAGAGGTTGGA,0.673
14,CGAACTAGGTCACAGGACAGTGAAAGGCGACGTA,1.61
15,CTATGCAGGTTAAGGGGGTCATTCAGTTTGAAAG,7.5
16,TCGAGTACGTTACGGGGGCATTCAGGGATGAAGA,3.76
17,AGTCAAAGTTCATCTAGGTATCGTAAGATATGCT,5.01
18,TCGAGTAGGTTACGGGGGCAATCAGGGATGAAGA,3.22
19,ATACGTAGGTTACATCCGGGTCATTCAGGCTATG,4.16
20,CTATGTAGGTTAAGGGGGGCATTCAGTTTGAAAG,6.21

row,Sequence,PBM binding z-score
1,CCAGACAGGTGAAAGGTCACTCAGTCTGGTACGC,5.03
2,ATATGTACGTTAGGGTCATTCAGAAAGTAGGGAA,4.24
3,TCGAGTAGGTTATGGGGGCATTCAGGGATGAAGA,3.34
4,CCTACTGGGCCATTCAGAGGTCATTGTTCATATG,3.9
5,CAAACTAGGTCAAGGTCAAAGTAGGTTTGTGCCA,5.54
6,CGAACGAGGTCAGAACAGGACAGTGAAGGATGAT,3.67
7,CATACAGGGTCCGCTAGGCCAGAGTAGGGACGGC,-0.537
8,CGAACTAGGTCACCAGGACATTGAAGAGGTTGGA,2.31
9,TCGAGTAGGTTACGGGGGCATTCCGGGATGAAGA,3.83
10,CCGAGTAGGATACGAGGGGGCATTCAGTGCGAAT,3.32
11,TCGAGGAGGTTACGGGGGCATTCAGGGATGAAGA,5.08
12,CGAACTAGGTCACCAGGACAGGGAAGAGGTTGGA,1.91
13,ATCGAACGGTCGAGGTGAGTATAGAGAAAGGGAA,-0.335
14,CCTACTGGGCCAAAAATGTCATTGATGCCGATAA,0.0323
15,CCTTACGGGTCTCTCCAGGTTATAGCATCGGAGT,0.117
16,CTATGGAGGTTAAGGGGGTCATTCAGTTTGAAAG,8.03
17,TCTAGTTGGTCAAAGGCCACACACTCGAAATGCG,1.04
18,CGAACTAGGTCAGAGCAGGACAGTGAAGGATGAT,0.711
19,CGAACTAGGTCACCAGGAGAGTGAAGAGGTTGGA,1.71
20,CAACCTAGGTCACCGGAAGGTCAAAGTCCGCATG,6.51
